Values without a mark were called inactive. Activity calls are given as the source filed them.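 The calls were made as follows: active = mean inhibition over 43.08%, the solvent-only control mean plus 3 SD; inactive = the rest.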
The molecules below were run against Nuclear receptor coactivator 3 (Homo sapiens) (UniProt Q9Y6Q9) (assay: NCOA3 GAL4-fusion reporter inhibition – cell-based, luminescence, quadruplicate, confirmation (AID 588792;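 also: 0% = DMSO treated cells and 100% = gossypol at 36 µM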)). Settings: HEK293 GAL4-SRC3 luciferase reporter, at 3.6 µM, stronger effect = higher value.
Sequence of Nuclear receptor coactivator 3 (Homo sapiens) (Q9Y6Q9 whole entry, looked up, the tested form may be a part): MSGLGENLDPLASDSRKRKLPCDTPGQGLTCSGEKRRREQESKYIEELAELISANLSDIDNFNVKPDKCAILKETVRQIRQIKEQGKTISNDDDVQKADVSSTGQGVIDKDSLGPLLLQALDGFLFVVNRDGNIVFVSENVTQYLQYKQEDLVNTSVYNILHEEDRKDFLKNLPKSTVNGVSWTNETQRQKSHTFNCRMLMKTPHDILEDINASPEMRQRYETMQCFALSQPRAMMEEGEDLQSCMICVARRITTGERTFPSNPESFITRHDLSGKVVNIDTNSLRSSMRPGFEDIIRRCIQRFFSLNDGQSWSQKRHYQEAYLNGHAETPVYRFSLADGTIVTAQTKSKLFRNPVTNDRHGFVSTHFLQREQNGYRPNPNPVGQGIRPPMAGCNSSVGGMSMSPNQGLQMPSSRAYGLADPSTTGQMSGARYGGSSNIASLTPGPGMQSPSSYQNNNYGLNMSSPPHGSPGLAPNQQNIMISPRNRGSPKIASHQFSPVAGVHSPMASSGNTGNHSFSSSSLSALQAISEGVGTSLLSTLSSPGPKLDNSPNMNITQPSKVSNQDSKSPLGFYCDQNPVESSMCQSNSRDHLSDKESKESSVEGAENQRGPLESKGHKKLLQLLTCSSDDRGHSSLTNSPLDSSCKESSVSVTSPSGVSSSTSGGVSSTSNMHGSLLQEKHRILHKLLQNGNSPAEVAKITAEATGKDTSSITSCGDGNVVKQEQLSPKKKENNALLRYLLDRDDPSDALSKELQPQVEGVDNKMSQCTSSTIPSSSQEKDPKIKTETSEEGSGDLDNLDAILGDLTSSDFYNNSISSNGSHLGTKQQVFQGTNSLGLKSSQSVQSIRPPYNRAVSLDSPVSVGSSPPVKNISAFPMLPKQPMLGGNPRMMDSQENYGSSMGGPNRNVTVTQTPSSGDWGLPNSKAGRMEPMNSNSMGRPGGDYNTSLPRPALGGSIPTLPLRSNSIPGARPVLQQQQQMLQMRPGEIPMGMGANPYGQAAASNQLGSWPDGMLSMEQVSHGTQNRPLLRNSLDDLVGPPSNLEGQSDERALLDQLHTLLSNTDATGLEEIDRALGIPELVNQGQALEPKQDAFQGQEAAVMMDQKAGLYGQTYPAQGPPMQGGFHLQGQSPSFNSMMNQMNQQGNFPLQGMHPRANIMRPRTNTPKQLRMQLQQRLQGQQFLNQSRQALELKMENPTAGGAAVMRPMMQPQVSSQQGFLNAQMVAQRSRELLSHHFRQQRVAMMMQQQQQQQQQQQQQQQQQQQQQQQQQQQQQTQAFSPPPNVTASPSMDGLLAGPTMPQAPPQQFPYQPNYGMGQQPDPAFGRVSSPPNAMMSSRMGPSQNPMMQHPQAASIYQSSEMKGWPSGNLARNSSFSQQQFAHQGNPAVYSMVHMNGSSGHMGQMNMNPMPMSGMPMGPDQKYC

Row | Structure (SMILES) | inhibition
1 | CCOc1ccc(-n2c(C)c(C(C)=O)c3cc(O)ccc32)cc1 | 59.7% (active)
2 | CCc1nc(Cl)c(C#N)c2c1CCCC2 | 43.2% (active)
3 | COc1cc2cncc(Cc3ccc(Cl)cc3)c2cc1OC | 42.2%
4 | COc1ccc(C(=O)N/N=C/c2cc(Br)ccc2O)cc1OC | 26.2%
5 | Cc1cc(C)nc(/N=C(\N)Nc2ccc(-c3ccccc3)cc2)n1 | 9.37%
6 | O=C1CC(c2ccc3c(c2)OCO3)Sc2nc3ccccc3n21 (stereo not given) | -6.28%
7 | COc1cc(Cl)cc(/C=N\NC(=O)c2ccc3c(c2)OCO3)c1O | 24.7%
8 | O=C(NNC1=Nc2cccc3cccc1c23)c1ccccc1Br | 19.4%
9 | O=C(Nc1ccc(Cn2cccn2)cc1)c1ccc(COc2cccc(Br)c2)cc1 | 1.93%
10 | Cc1cn([C@@H](CCCCNC(=O)OC(C)(C)C)C(=O)NCCCCCCCCCCC(=O)N2CCN(C(=O)OC(C)(C)C)CC2)nn1 | 12.4%
11 | O=C(Nc1ccc(N2CCN(C(=O)c3ccc(Cl)cc3)CC2)cc1)c1ccc2c(c1)OCCO2 | 14.2%
12 | Cc1ccc2nc(-c3ccncc3)c(NC3CCCC3)n2c1 | 38.8%
13 | O=C(NCc1ccc(Cl)cc1)c1csc(-c2cccnc2)n1 | 13.6%
14 | COc1ccc(-n2cnc3c(sc4nccc(N(C)C)c43)c2=O)cc1 | 40.1%
15 | O=C(N/N=C/c1sc(N2CCOCC2)nc1-c1ccccc1)c1cccc(S(=O)(=O)N2CCCC2)c1 | 53.4% (active)
16 | Oc1ccc(-c2n[nH]c(=S)n2-c2ccc3c(c2)OCCO3)c(O)c1 | 50% (active)
17 | Nc1nc(CCl)nc(Nc2cccc3ccccc23)n1 | 42.7%
18 | N#Cc1c2ccc(O)cc2n2ccccc12 | 41.8%
19 | Nc1ccn([C@@H]2O[C@H](CO)[C@@H](O)C2O)c(=O)n1 (stereo not given in full) | 33.8%
20 | CC(C)CC(=O)/C(=C\c1ccc(Cl)cc1Cl)n1cncn1 | 60.2% (active)

Row | Structure (SMILES) | inhibition
21 | CN(C)/C=C/C(=O)c1ccc2noc(-c3ccccc3)c2c1 | 55.5% (active)
22 | Cc1nc2c(-c3ccc(Cl)cc3)c(C)[nH]n2c(=O)c1Cc1ccccc1 | 24.1%
23 | Cc1nc(N2CCC(C(N)=O)CC2)c2c(-c3cccs3)csc2n1 | 38%
24 | COc1ccc(-c2csc3ncnc(NCCCO)c23)cc1 | 66.3% (active)
25 | CC(C)(C)c1cc(C(=O)N/N=C/c2ccc(O)cc2)n(-c2ccccc2)n1 | 34.9%
26 | COc1ccc(-c2cn[nH]c2-c2ccc(OC)cc2)cc1 | 59.5% (active)
27 | C[n+]1c2n(c3ccccc31)N=C(c1ccccc1)CS2 | 4.94%
28 | CCOc1cc(Br)cc(/C=N/NC(=O)c2cccnc2)c1O | 33%
29 | O=C(N/N=C/c1c(O)ccc2ccccc12)c1cccc(C(F)(F)F)c1 | 82.3% (active)
30 | COc1cc(/C=C2\SC(N)=NC2=O)cc(OC)c1 | 20.4%
31 | CCCCOC(=O)c1[nH]c2c(c1C)C(=O)CC(c1cc(OC)c(OC)c(OC)c1)C2 (stereo not given) | 8.2%
32 | COc1ccc2[nH]c(=O)c(CN(CCN3CCCC3)C(=O)Nc3ccccc3Cl)cc2c1 | 31.9%
33 | COc1ccc(CN(C)C(=O)c2ccc(OCC(=O)Nc3cccc(C(F)(F)F)c3)c(OC)c2)cc1 | 4.69%
34 | O=C(NC1CCCCCCC1)C1c2ccccc2C(=O)N1Cc1cccs1 (stereo not given) | 5.02%
35 | Cc1c2ccncc2cc2c1[nH]c1ccccc12 | 48.7% (active)
36 | COc1ccc(-c2cnc(N)nc2-c2ccc(OC)cc2O)cc1 | 22.5%
37 | O=[N+]([O-])c1ccc(O)c(/C=N/Nc2ccccn2)c1 | 56.8% (active)
38 | Cc1nc(N)c(CC(Br)CBr)c(Cl)n1 (stereo not given) | 31.8%
39 | O=C(N/N=C/c1cc([N+](=O)[O-])ccc1O)c1cccc(N2CCCC2=O)c1 | 15.9%
40 | OCCN1CCN(C(=S)c2ccc(-c3ccccc3)cc2)CC1 | 35.6%
